Screening results as filed in PubChem.
AF4-AF9 inh = MLL-AF4/AF9 protein interaction inhibition | AlphaScreen, biotin-AF4 peptide binding to FLAG-AF9 | inhibition, % at 10 µM | hit rate 0.47% among 350,000;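 active means every replicate reaching a set inhibition limit, whatever the replicate mean, cut at about 25% in these data; inconclusive means mean inhibition reaches that limit but some replicates miss it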
RAD52 inh = blocks human RAD52 DNA annealing; recombinant RAD52 DNA annealing, FRET fluorescence; AID 651710; inhibition, % at 18.7 µM; P43351; hit rate 0.46% among 360,000;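 active means every replicate showing at least 50% inhibition; inconclusive means mean inhibition at least 50% but not in every replicate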
Target sequence (P43351 whole entry, looked up): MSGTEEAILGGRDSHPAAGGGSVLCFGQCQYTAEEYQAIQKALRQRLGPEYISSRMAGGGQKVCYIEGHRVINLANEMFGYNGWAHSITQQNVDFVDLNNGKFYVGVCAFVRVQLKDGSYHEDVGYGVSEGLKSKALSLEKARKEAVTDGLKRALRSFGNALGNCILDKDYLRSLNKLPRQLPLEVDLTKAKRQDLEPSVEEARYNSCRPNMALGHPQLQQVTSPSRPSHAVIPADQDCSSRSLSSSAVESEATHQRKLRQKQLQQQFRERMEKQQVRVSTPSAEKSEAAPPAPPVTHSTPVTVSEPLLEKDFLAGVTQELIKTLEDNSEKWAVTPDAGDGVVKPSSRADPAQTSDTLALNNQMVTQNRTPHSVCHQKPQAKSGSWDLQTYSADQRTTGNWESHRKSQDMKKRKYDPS
CASP6 VEID inh = blocks human caspase-6 cleavage activity; inhibition, % at 12.5 µM; AID 686996; hit rate 0.53% among 350,000; purified caspase-6, Z-VEID-R110 cleavage fluorescence;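 active means mean inhibition across replicates at least about 35%, with every replicate also reaching that limit, limit read from the data; inconclusive means only one of the two criteria met; inactive means neither criterion met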
Target sequence (P55212 24-179 limits assumed): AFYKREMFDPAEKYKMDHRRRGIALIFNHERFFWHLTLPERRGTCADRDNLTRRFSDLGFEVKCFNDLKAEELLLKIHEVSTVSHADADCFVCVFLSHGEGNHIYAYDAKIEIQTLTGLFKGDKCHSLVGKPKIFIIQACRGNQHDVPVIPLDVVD
Target sequence (P55212 194-293 limits assumed): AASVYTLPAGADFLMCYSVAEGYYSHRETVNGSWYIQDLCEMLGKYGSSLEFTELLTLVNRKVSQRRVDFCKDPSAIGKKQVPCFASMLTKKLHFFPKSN
NSD2 HMT inh = NSD2 (human) methyltransferase inhibition; O96028; NSD2 peptide methylation, AlphaScreen, 120 min; inhibition, % at 12.5 µM; hit rate 0.54% among 310,000; AID 743445; in the data active means inhibition above about 50%
Ecoli rRNA inh = inhibits bacterial ribosomal RNA function over humanized ribosomes. hit rate 1.6% among 350,000. E. coli WT GFP vs humanized-ribosome RFP mutants, fluorescence, 24 h; active compounds read low; DMSO median 0, no signal -100. GFP signal change (wild-type ribosome), % (no concentration beside the values);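 active means significant combined selectivity score with lowered wild-type GFP, culture density cut under 30%, mutant RFP and density less affected; inactive means any of these conditions unmet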
Each line names hits and unclear results; the compound was inactive in the other large screens; ! = not active in a repeat. Most compounds without a hit are left out; they make up all but 2.5% or so of the library.

COc1ccccc1C#Cc1ccc([C@H]2[C@H]3CN(C(=O)C4CC4)CCCCN3[C@H]2CO)cc1	none (no result: NSD2 HMT inh, Ecoli rRNA inh)
O=C(Nc1ccc(C(=O)O)cc1)/C(=C\C=C\c1ccccc1)NC(=O)c1cccc(Br)c1	none (no result: NSD2 HMT inh)
Cn1c(=Nc2ccccc2)sc2ccccc21	none
O=C(c1ccccn1)N1CC(=O)N2[C@@H](CO)[C@H](c3ccc(-c4cccc(F)c4)cc3)[C@@H]2C1	none (no result: NSD2 HMT inh)
CCN(Cc1ccncc1)C(=O)c1cccc(S(=O)(=O)N(C)c2ccccc2)c1	none (no result: AF4-AF9 inh, RAD52 inh, CASP6 VEID inh, Ecoli rRNA inh)
O=C(COc1ccc(Br)cc1)N/N=C1/SCC(=O)N1Cc1ccco1	Ecoli rRNA inh -23
CO[C@H]1CN(C)C(=O)c2cc(NC(=O)C3CC3)ccc2OC[C@H](C)N(C(=O)CN2CCOCC2)C[C@H]1C	none (no result: CASP6 VEID inh, NSD2 HMT inh, Ecoli rRNA inh)
C[C@H]1CN([C@@H](C)CO)C(=O)c2cccc(NC(=O)c3ccc(-c4nccs4)cc3)c2O[C@@H]1CN(C)S(=O)(=O)c1ccc(F)cc1	none (no result: NSD2 HMT inh)
O=C(O)c1ccccc1NS(=O)(=O)c1ccc(N/N=C/c2cccc(O)c2O)c([N+](=O)[O-])c1	CASP6 VEID inh 60 (no result: Ecoli rRNA inh)
CCCCNC(=O)c1onc(CSc2cc(C)ccc2C)c1C(=O)O	Ecoli rRNA inh -40 (no result: NSD2 HMT inh)
COCC#Cc1ccc([C@@H]2[C@@H](CO)N3CCCCN(C(=O)CN(C)C)C[C@H]23)cc1	none (no result: NSD2 HMT inh)
COc1ccc(S(=O)(=O)N2CCCCN3[C@@H](CO)[C@H](c4ccc(C#CC(C)C)cc4)[C@@H]3C2)cc1	Ecoli rRNA inh -46 (no result: NSD2 HMT inh)
COc1ccc(N2CCN(Cc3nc4c(c(=O)n(C)c(=O)n4C)n3Cc3cccc(C)c3)CC2)cc1	AF4-AF9 inh 33 (no result: NSD2 HMT inh)
COC(=O)c1c(C)[nH]c(C(=O)C(C)OC(=O)C2CC(=O)N(CCc3ccccc3)C2)c1C (centres undefined)	none (no result: Ecoli rRNA inh)
C[C@@H]1CN([C@@H](C)CO)C(=O)c2cccc(NC(=O)Nc3cccc4ccccc34)c2O[C@@H]1CN(C)Cc1ccc(C(=O)Nc2ccccc2N)cc1	none (no result: CASP6 VEID inh, NSD2 HMT inh)
CC(CNC(=O)c1ccc(OC2CCN(Cc3ccccn3)CC2)cc1)c1ccccc1 (centres undefined)	CASP6 VEID inh 45
Cc1ccc(-c2ccc(=O)n(Cc3c(F)cccc3Cl)n2)cc1	Ecoli rRNA inh -27
CC(=O)N(C)C[C@H]1Oc2ncc(C#CCC3CCCC3)cc2C(=O)N([C@H](C)CO)C[C@@H]1C	none (no result: NSD2 HMT inh)
Cc1nn(CC(=O)c2ccccc2Cl)c(C)c1[N+](=O)[O-]	none
O=[N+]([O-])c1ccccc1/C=N\N1CCN(c2ccccc2)CC1	none
CC(=O)NS(=O)(=O)c1ccc(NC(=O)c2ccc(Cl)cc2[N+](=O)[O-])cc1	none
Cc1ccc(Cl)cc1NC(=S)N(Cc1ccccc1)Cc1cccnc1	Ecoli rRNA inh -26.1
COC(=O)c1ccc(OCC2c3cc(OC)c(OC)cc3CCN2C(C)=O)cc1 (centres undefined)	none
CSc1ncnc2c1cnn2-c1ccc(C)cc1C	none
CCn1c(=S)sc2c(=O)n(CC(=O)Nc3ccc(Cl)cc3)c(C)nc21	Ecoli rRNA inh -19.9
CCC(=O)N1CC(=O)N2[C@H](CO)[C@H](c3ccc(C#Cc4cccc(OC)c4)cc3)[C@@H]2C1	none (no result: NSD2 HMT inh)
CCC(C)(C)c1ccc(OCCCC[n+]2ccccc2)c(C(C)(C)CC)c1	AF4-AF9 inh 30.1
O=C(O)/C(=C\c1cccc(F)c1)c1ccc(S(=O)(=O)N2CCCC2)s1	CASP6 VEID inh 57.2
CCCCC(Nc1ncnc2ccccc12)C(=O)O (centres undefined)	none (no result: AF4-AF9 inh, RAD52 inh, CASP6 VEID inh, Ecoli rRNA inh)
Cc1cccn2c(Nc3ccccc3)c(-c3ccccn3)nc12	Ecoli rRNA inh -43.0
CO[C@H]1CN(C)C(=O)c2ccc(NC(C)=O)cc2OC[C@H](C)N(C(=O)C2CCOCC2)C[C@@H]1C	none (no result: NSD2 HMT inh)
Cc1ccsc1/C=C1\CCC(C2CCCC2)C1=O (centres undefined)	Ecoli rRNA inh -23
Cc1n[nH]c(C)c1N=Nc1ccc(Br)cc1	Ecoli rRNA inh -36
CN(C)CCCCCCNC(=O)[C@@H]1C[C@@H]2C(=O)N3CCC[C@H]3C(=O)N2[C@@H]1c1ccc(O)cc1	AF4-AF9 inh 28.7 (no result: NSD2 HMT inh, Ecoli rRNA inh)
S=C(NCCN1CCOCC1)Nc1ccc(-c2nc3ccccc3[nH]2)cc1	Ecoli rRNA inh -23.8
Cc1nc([N+](=O)[O-])cn1CC(O)c1ccc(-c2ccccc2)cc1 (centres undefined)	Ecoli rRNA inh -45 (no result: AF4-AF9 inh)
CC1CCC(C(C)C)C(OC(=O)Cn2c(-c3ccccc3)[n+](C)c3ccccc32)C1 (centres undefined)	Ecoli rRNA inh -51!
CO[C@@H]1CC[C@H]2CCN(C)C(=O)C[C@H](c3ccccc3)CN(C)C(=O)c3cc(C#N)ccc3OC[C@@H]1O2	none (no result: NSD2 HMT inh)
CNC(=O)C[C@@H]1CC[C@H]2[C@@H](COc3ccc(NC(=O)c4cc(C)on4)cc3C(=O)N2C)O1	none (no result: AF4-AF9 inh, RAD52 inh, CASP6 VEID inh, NSD2 HMT inh)
CCc1ccccc1OCC(=O)NNCC(=O)Nc1cccc(C#N)c1	Ecoli rRNA inh -19.5
Cn1c2ccccc2c2cc(/C=N/NC(=O)c3cc(O)cc(O)c3)ccc21	none
CCCC(=O)NC(c1cccc([N+](=O)[O-])c1)c1ccc2cccnc2c1O (centres undefined)	AF4-AF9 inh 34
CSc1ccccc1NC(=O)CN(C)C(=O)/C=C/c1ccccc1	CASP6 VEID inh 36
Cc1ccc2oc(C(=O)N(CCO)Cc3ccccc3)c(C)c2c1	Ecoli rRNA inh -17
CCn1c(SCC(=O)NNC(=S)Nc2ccccc2)nnc1-c1ccc(Cl)cc1	none
Cc1nn(CC(=O)Nc2nnc(CC(=O)N3CCCC3)s2)c(=O)c2ccccc12	none (no result: AF4-AF9 inh, RAD52 inh, CASP6 VEID inh, Ecoli rRNA inh)
C[C@H]1CN([C@@H](C)CO)C(=O)c2cccc(NC(=O)c3ccncc3)c2O[C@H]1CN(C)Cc1ccc2c(c1)OCO2	none (no result: NSD2 HMT inh)
CCNC(=O)[C@H]1[C@H](CO)[C@H]2Cn3c(ccc(-c4ccc(F)cc4)c3=O)[C@H]2N1C	none (no result: AF4-AF9 inh, RAD52 inh, CASP6 VEID inh, NSD2 HMT inh)
O=C(CSc1cccc2cccc(Cl)c12)OCC(=O)N1CCN(C(=O)c2ccco2)CC1	none (no result: AF4-AF9 inh, RAD52 inh, CASP6 VEID inh, Ecoli rRNA inh)
CC1CCC2(CC1)NC(=O)N(CC(=O)N(Cc1ccccc1)C(C)(C)C)C2=O (centres undefined)	none
O=[N+]([O-])c1cc(CN2CCN(c3cccc(C(F)(F)F)c3)CC2)c2cccnc2c1O	AF4-AF9 inh 36, CASP6 VEID inh 69
CC1OC(OCC2OC(Oc3c(-c4ccc(O)cc4)oc4cc(O)cc(O)c4c3=O)C(O)C(O)C2O)C(O)C(O)C1O (centres undefined)	CASP6 VEID inh 54.1 (no result: NSD2 HMT inh)
CCOc1ccc(C=NNc2ccc(S(=O)(=O)Nc3ccccc3C(=O)O)cc2[N+](=O)[O-])cc1OC	none (no result: AF4-AF9 inh, RAD52 inh, CASP6 VEID inh, Ecoli rRNA inh)
Cc1c(Cl)c(C(F)F)nn1CC(=O)NC1C(=O)N2C(C(=O)O)=C(CSc3nnnn3C)CSC12 (centres undefined)	CASP6 VEID inh 38
Cc1noc(C)c1S(=O)(=O)Nc1ccc2c(c1)C(=O)N([C@@H](C)CO)C[C@H](C)[C@@H](CN(C)S(=O)(=O)c1cn(C)cn1)O2	none (no result: NSD2 HMT inh)
COc1ccc(-c2cn(CC[C@H]3CC[C@@H](NC(=O)Nc4ccc(F)cc4)[C@H](CO)O3)nn2)cc1	none (no result: NSD2 HMT inh)
COc1ccc(S(=O)(=O)NNC(=O)Cc2csc(C)n2)cc1[N+](=O)[O-]	CASP6 VEID inh 55.5
O=C(N[C@H](Cc1ccccc1)C(=O)N1CCN(C(=O)N2CCOCC2)CC1)[C@H]1O[C@@H](n2ccc(=O)[nH]c2=O)[C@H](O)[C@@H]1O	CASP6 VEID inh 51 (no result: AF4-AF9 inh, NSD2 HMT inh)
Cn1c2ccccc2c2cc(/C=N/NC(=O)c3cc(O)ccc3O)ccc21	CASP6 VEID inh 48
